In PubChem BioAssay AID1628 (Sanford-Burnham Center for Chemical Genomics, 2009) one finds z-score data, which are given here for 90 compounds.

Structures are written as SMILES. Among all 190,000 compounds or so, about 930 (0.49%) were called active.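 The calls were made as follows: active = z-score of insulin promoter reporter brightness in nuclei below -3 at 5 µM, with at least 500 cells counted; inconclusive = wells with under 500 cells, flagged as toxic or sparse; inactive = the rest.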 The list shows a part of the results. Results with a measured potency or affinity are listed apart.

A short description of this test: insulin promoter down-regulators in MIN6 cells, imaging, high-content screening, mouse beta cells (AID 1628). The following applies: MIN6 insulin promoter GFP reporter, at 5 µM, stronger effect = lower value.
Consider `N#C/C(=C/c1ccc(-c2ccc(S(N)(=O)=O)cc2)o1)c1nc2ccccc2s1`, for which the z-score was 16.5 (inactive).
Turning to `Cn1cc(/C=C2\SC(=S)N(NC(=O)c3cccc(Cl)c3)C2=O)c2ccccc21`, the z-score is 7.3 (inactive).
As for `CCOC(=O)Cn1c2ccc(F)cc2c2nc(C)sc21`, the z-score was 3.68 (inactive).
Consider `COC(=O)c1ccnc(SCC(=O)c2ccccc2)c1`, for which the z-score is -3.59 (active).
The same measure for `COc1ccccc1N1CCN(C/C(O)=C(\C#N)c2nc(-c3ccccc3)cs2)CC1`: 3.2 (inactive).
As for `Cc1nc(Cl)c2c(n1)NC1=C(O2)C(=O)CCC1`, the figure is -4.1 (active).
The same measure for `COc1ccc(S(=O)(=O)N(C)CC(=O)Nc2ccc3c(c2)OCO3)cc1OC`: -5.9 (active).
Regarding `COc1ccc(Cl)cc1NC(=O)CN(C)C(=O)COc1ccccc1F`, the z-score is 4.38 (inactive).
As for `O=C(c1ccc2c(c1)OCO2)N1CCCC(c2ccccc2)C1` (stereo not given), the figure is -3.99 (active).
The same measure for `CN1/C(=C\C(=O)C[n+]2ccc3ccccc3c2)C(C)(C)c2ccccc21`: -4.73 (active); for `CC(=O)Nc1nc(-c2ccc(Br)s2)cs1`: 5.02 (inactive).
The same measure for `CCCNC(=O)Cn1c(=O)/c(=C\c2ccc(-c3ccc([N+](=O)[O-])cc3)o2)s/c1=C\C(=O)C(C)(C)C`: 18.3 (inactive).
As to `Cc1c(C(=O)O)cccc1-c1ccc(/C=C2/NC(=O)N(c3ccccc3)C2=O)o1`, the z-score is 3.88 (inactive).
The same measure for `CCCN1C(=O)S/C(=C/c2ccc(N3CCOCC3)o2)C1=O`: 14.8 (inactive).
As for `COc1cc([C@@H]2[C@H]3CN(C)CC=C3C(C#N)=C(N)C2(C#N)C#N)cc2c1OCO2`, the figure is 5.23 (inactive).
As for `CN1CCN(CC(=O)Nc2sc3c(c2C#N)CCC(C(C)(C)C)C3)CC1` (stereo not given), the figure is -3.27 (active); as for `Cc1cc(C)c2[nH]c(=O)c(CN(Cc3ccc4c(c3)OCO4)Cc3nnnn3C3CCCC3)cc2c1`, -3.04 (active); as for `COc1ccc(C(=O)Nc2ccc(S(=O)(=O)Nc3nccnc3OC)cc2)cc1OC`, -3.5 (active).
`CC1CC(C)CN(C(=O)C(NS(=O)(=O)c2ccc3c(c2)oc(=O)n3C)C(C)C)C1` (stereo not given): the z-score is -5.42 (active).
As for `CCOC(=O)/C(=C\C=C1/Sc2cc(OCC)c(OCC)cc2N1CC)C(C)=O`, the figure is 16.7 (inactive).
Take `CCOc1ccc(OCCCCn2ccnc2)cc1`: the z-score was 3.52 (inactive).
As for `N#Cc1ccsc1NC(=O)COC(=O)c1ccc2ccccc2c1`, the figure is -6.27 (active); as for `CC1c2nc3ccccc3n2C(CC(=O)NCCCN2CCOCC2)C(=O)N1Cc1ccccc1` (stereo not given), 2.82 (inactive); as for `C1=C(c2ccccc2)Nc2nnnn2C1`, 3.1 (inactive).
As for `CCN(C#N)c1nc(NC(C)C)nc(NC(C)C)n1`, the figure is -6.16 (active).
As for `Cc1nn(C)cc1CNC(=O)c1cc2n(n1)C(C(F)(F)F)CC(c1cccs1)N2` (stereo not given), the figure is -3.69 (active); as for `OC1(c2cccc(C(F)(F)F)c2)CCN(c2ncnc3c2[nH]c2ccc(F)cc23)CC1`, -4.94 (active).
Regarding `COc1ccc(C(=O)N(CN2CCCC2=O)c2ccc(C)cc2)cc1`, the z-score is 3.42 (inactive).
The same measure for `COc1ccc(/C=C2\CC/C(=C\c3ccc(OC)cc3OC)C2=O)c(OC)c1`: 5.49 (inactive); for `Cc1ccc(S(=O)(=O)C(C#N)c2nc3ccccc3nc2N2CCC(C)CC2)cc1` (stereo not given): 3.75 (inactive).
Turning to `O=C(O)CCCN=Cc1c(O)c2ccccc2oc1=O`, the z-score is 2.46 (inactive).
Take `COc1ccccc1/C=N/n1c(N)c(S(=O)(=O)c2cccs2)c2nc3ccccc3nc21`: the z-score was -3.63 (active).
The same measure for `CC(=O)Nc1sc2c(c1CN1CCN(c3ccccn3)CC1)CCCC2`: -1.66 (inactive); for `COc1ccc(C2=NC(=O)/C(=C\c3cc(OC)c(OC)c(OC)c3)O2)cc1`: 3.04 (inactive); for `Cc1sc2nc(C3CC3)nc(NCCNS(=O)(=O)c3ccccc3)c2c1C`: -0.22 (inactive).
The same measure for `NC(=O)c1cc2ccc(O)cc2oc1=NCc1ccccc1`: 6.96 (inactive).
For `CCOc1ccc(NS(=O)(=O)c2ccc(NS(=O)(=O)c3ccccc3)cc2)cc1`, the z-score is 7.53 (inactive).
As for `O=C(O)c1ccccc1N/N=C/c1c(Sc2nnnn2-c2ccccc2)nc2ccccn2c1=O`, the figure is 9.93 (inactive); as for `COc1cc(C(=O)N/N=C(\c2ccccc2)c2ccccn2)cc(OC)c1OC`, -3.93 (active); as for `Cc1cc(C)nc(N(C#N)CC(=O)N2CCC(C(N)=O)CC2)n1`, 1.53 (inactive).
As for `COc1cc(/C=N/NC(=S)Nc2cccc(Cl)c2C)ccc1OCC(=O)N1CC(C)OC(C)C1` (stereo not given), the figure is -3.25 (active).
The same measure for `COc1ccc2c(c1OC)C(=O)OC2`: 0.33 (inactive).
In the case of `CCC(c1nnnn1Cc1ccco1)N(Cc1ccccc1OC)Cc1cc2cc(C)ccc2[nH]c1=O` (stereo not given), the z-score is -4.61 (active).
As for `OC(COc1ccc2c(c1)CCC2)Cn1cnc2ccccc21` (stereo not given), the figure is -4.14 (active).
As for `CCOc1ccc(C(=O)O)cn1`, the figure is 0.1 (inactive); as for `Cc1csc(SCC(=O)Nc2ccc(S(=O)(=O)N3CCCC3)cc2)n1`, 0.21 (inactive).
The same measure for `CCOC(=O)N1CCC(N2CCN(S(=O)(=O)c3ccc4ccccc4c3)CC2)CC1`: -4.2 (active); for `Cc1ccccc1C(=O)NC1CCN(C(=O)N2CCOCC2)CC1`: 1.27 (inactive).
`CCOC(=O)N1CCN(C(=O)c2cc(S(=O)(=O)N3CCCC3)cn2C)CC1`: the z-score was 3.05 (inactive).
As for `CCOc1ccc(C2C(C#N)=C(N)SC(N)=C2C#N)c(OCC)c1`, the figure is -3.06 (active); as for `C=CCNC(=O)/C(=C\c1ccc(Br)cc1)NC(=O)c1ccccc1OC`, 3.42 (inactive).
The same measure for `O=C(CC(=O)Nc1ccccn1)Nc1ccccn1`: -0.03 (inactive); for `CCN(CC)S(=O)(=O)c1cccc(-c2nnc(SCCCC(=O)c3ccc(F)cc3)o2)c1`: -4.17 (active).
For the compound `S=c1[nH]nc(-c2ccccc2)n1CC1CCCO1` (stereo not given), the z-score is 3.06 (inactive).
The same measure for `Nc1c(C(=O)c2ccc(Cl)cc2)sc2nsc(SCCN3CCOCC3)c12`: 4.91 (inactive); for `CCC(=O)c1cc(F)c(N2CCN(S(=O)(=O)c3ccc(C)cc3)CC2)cc1C`: -4.01 (active).
The same measure for `COc1cccc(NC(=O)CSc2nc3ccccc3c(=O)n2CCCC(=O)N2CCCC2)c1`: -4.63 (active).
As for `O=C1c2cccc3c(N4CCCCC4)ccc(c23)C(=O)N1c1ccccc1O`, the figure is 4.51 (inactive); as for `CN1CCN(c2ccccc2NC(=O)c2ccc(N3CCCC3)c([N+](=O)[O-])c2)CC1`, -3.01 (active); as for `Cc1ccc(Cn2nnc3c(=O)n(CC(=O)NCc4ccco4)cnc32)cc1`, 1.28 (inactive).
In the case of `CCCOc1ccc2ccccc2c1/C=N/n1c(C)nnc1-n1nc(C)cc1C`, the z-score is -4.98 (active).
The same measure for `CCN(c1ccccc1)S(=O)(=O)c1ccc(C(=O)Nc2nnc(C3CC3)o2)cc1`: -3.06 (active).
As for `O=C1CCCC(O)=C1C=NCCc1ccccc1`, the figure is 3.02 (inactive); as for `CC(C)(C)c1ccc(Cn2c(=N)n(CC(O)c3ccco3)c3ccccc32)cc1` (stereo not given), -5.45 (active); as for `Cc1ccc2nc(C)c(C(=O)O)cc2c1`, 3.57 (inactive).
The same measure for `O=c1c2nnn(Cc3ccccc3)c2ncn1C/C=C/c1ccccc1`: -5.83 (active); for `C[C@@H](C(=O)Nc1ccc2ccccc2c1)[C@H]1C[C@]1(C)[C@H](NC(=O)c1cnccn1)c1ccccc1`: -4.74 (active); for `Cc1ccc2c(c1)cc(CN(Cc1ccc3c(c1)OCO3)S(=O)(=O)c1ccccc1)c1nnnn12`: -3.75 (active).
As to `O=[N+]([O-])c1ccc(N/N=C/c2cn(Cc3ccc(F)cc3)c3ccccc23)nc1`, the z-score was 4.69 (inactive).
The same measure for `c1ccc(-c2nnc3sc(CN4CCc5ccccc54)cn23)cc1`: -0.03 (inactive); for `O=C(Nc1ccc(Cl)cn1)c1ccc([N+](=O)[O-])o1`: -3.08 (active).
The same measure for `CN(C)S(=O)(=O)c1cc(C(=O)NCC2CCCO2)c(Cl)cc1Cl` (stereo not given): -4.71 (active).
The same measure for `CCCCNc1ccc2c3c(cccc13)C(=O)N(CCCC)C2=O`: 17.1 (inactive).
In the case of `COc1ccc(CCNc2ncnc3cc(OC)c(OC)cc23)cc1OC`, the z-score is -3.22 (active).
As for `CCCS(=O)(=O)NCCc1cc2ccc(C)cc2[nH]c1=O`, the figure is 0.95 (inactive); as for `CN(C)c1ccc(/C=C/C(=O)c2c(O)c3ccccc3oc2=O)cc1`, 8.78 (inactive).
The same measure for `COc1ccc(Cl)cc1NC(=O)c1c(-c2ccccc2)noc1C`: 18 (inactive).
As for `N#Cc1ccc(-c2ccccc2)nc1SCC(=O)c1cccc(Cl)c1`, the z-score is 4.3 (inactive).
As for `NC(=O)c1sc2nccc(Nc3ccccc3)c2c1N`, the figure is -3.42 (active); as for `Nc1ccc(-c2nc3nc(N)nc(N)c3nc2-c2ccc(N)cc2)cc1`, 4.9 (inactive).
The same measure for `COc1ccc(C(NC(C)=O)c2ccc3cccnc3c2O)c(OC)c1` (stereo not given): -5.39 (active).
The same measure for `Cc1ccc(C(=O)NCCCn2ccnc2)cc1[N+](=O)[O-]`: 5.54 (inactive); for `C=CCN1C(=O)/C(=C/C=C2/N(CC)c3ccc(S(=O)(=O)N(C)C)cc3N2CC)SC1=S`: 17.1 (inactive).
In the case of `Cc1sc2ncnc(NCCCn3ccnc3)c2c1C`, the z-score was -3.16 (active).
As for `Cc1c(NC(=O)CN2CCN(c3ccc([N+](=O)[O-])cc3)CC2)c(=O)n(-c2ccccc2)n1C`, the figure is -3.45 (active).
The same measure for `C=CCNC(=O)C1CCN(S(=O)(=O)c2ccc(Br)cc2)CC1`: 3.14 (inactive); for `O=C(Nc1nc2ccccc2n1CCN1CCOCC1)c1ccc(COc2ccccc2Br)o1`: -3.48 (active).
In the case of `NC(CO)C(O)c1ccc([N+](=O)[O-])cc1` (stereo not given), the z-score was -0.09 (inactive).
The same measure for `Cc1ccc(-n2ncc(Br)c(Br)c2=O)cc1`: -4.97 (active).
As for `COc1cccc(NC2C=CS(=O)(=O)C2)c1` (stereo not given), the figure is 1.43 (inactive).
